Test results taken from PubChem BioAssay (NCATS).
Records with an inconclusive call do not appear. Activity calls are given as the source filed them. Calls follow the shape of the dose curve; as a rule, active = well fitted curve in the direction sought with a large enough effect; inconclusive = small, poorly fitted or top-dose-only effect, or another doubt; inactive = no such curve, though single readings can be large; an effect the other way counts as inactive or inconclusive.

Tests used:
[1] = qHTS of pediatric cancer cell lines to identify multiple opportunities for drug repurposing: Primary screen for OHS-50 cells (AID 1347103); also: nearly all actives have a fitted effect of over 40% in size; also: potency is read from the fitted curve at half-maximal effect;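 as to activity change, negative = cytotoxic: plate controls were DMSO neutral control for no effect and bortezomib positive control for full effect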
In short: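 Cells (500-1,000/well) rested 5 h, then received compounds for 48 h; metabolically active cells were measured by CellTiter-Glo luminescence. Final concentrations spanned up to 46 µM (MIPE, 11-point) or 0.59 nM-46 µM (NPC, 8-point) in primary screens, 11-point in follow-ups.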

[2] = qHTS of pediatric cancer cell lines to identify multiple opportunities for drug repurposing: Primary screen for RD cells (AID 1347104); also: potency is read from the fitted curve at half-maximal effect; nearly all actives have a fitted effect of over 55% in size
In short: (§1)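 Readout: CellTiter-Glo luminescence, 48 h treatment. Controls DMSO (neutral) and bortezomib 2.3 µM final (positive). Potency and efficacy taken from primary-screen concentration-response curves.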

[3] = qHTS of pediatric cancer cell lines to identify multiple opportunities for drug repurposing: Primary screen for Rh41 cells (AID 1347108); also: potency is read from the fitted curve at half-maximal effect; nearly all actives have a fitted effect of over 70% in size
In short: as §1

[4] = qHTS of pediatric cancer cell lines to identify multiple opportunities for drug repurposing: Primary screen for Rh30 cells (AID 1347107); also: nearly all actives have a fitted effect of over 75% in size; also: potency is read from the fitted curve at half-maximal effect; as to activity change, negative = cytotoxic: % is scaled to controls: 0 for no effect and ±100 for the full control effect
In short: (§2)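 Viability after 48 h compound treatment at 37C, 500-1,000 cells/well, read as ATP luminescence with CellTiter-Glo. Primary screens used 11-point (MIPE, 0.78 nM-46 µM) or 8-point (NPC, 0.59 nM-46 µM) final concentrations; follow-up screens used 11-point dilutions.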

[5] = qHTS of pediatric cancer cell lines to identify multiple opportunities for drug repurposing: Primary screen for control Hh wild type fibroblast cells (AID 1347106); also: nearly all actives have a fitted effect of over 55% in size; also: potency is read from the fitted curve at half-maximal effect;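 as to activity change, negative = cytotoxic: % is scaled to controls: 0 for no effect and ±100 for the full control effect; a drop in luminescence marks cytotoxicity and a rise apparent proliferation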
In short: as §2

[6] = qHTS of pediatric cancer cell lines to identify multiple opportunities for drug repurposing: Confirmatory screen for A673 cells (AID 1347110); also: nearly all actives have a fitted effect of over 65% in size; also: potency is read from the fitted curve at half-maximal effect
In short: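 qHTS titration format: primary MIPE 0.78 nM-46 µM (11 pts), NPC 0.59 nM-46 µM; confirmation 11 pts. 48 h, CTG luminescence.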

[7] = qHTS of pediatric cancer cell lines to identify multiple opportunities for drug repurposing: Confirmatory screen for BT-12 cells (AID 1347112); also: nearly all actives have a fitted effect of over 55% in size; also: potency is read from the fitted curve at half-maximal effect; as to activity change, negative = cytotoxic: % is scaled to controls: 0 for no effect and ±100 for the full control effect
In short: as §2

[8] = qHTS of pediatric cancer cell lines to identify multiple opportunities for drug repurposing: Confirmatory screen for LAN-5 cells (AID 1347113); also: nearly all actives have a fitted effect of over 65% in size; also: potency is read from the fitted curve at half-maximal effect
In short: as §2

[9] = qHTS of pediatric cancer cell lines to identify multiple opportunities for drug repurposing: Confirmatory screen for DAOY cells (AID 1347114); also: nearly all actives have a fitted effect of over 65% in size; also: potency is read from the fitted curve at half-maximal effect; as to activity change, negative = cytotoxic: % is scaled to controls: 0 for no effect and ±100 for the full control effect
In short: (§3)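 Viability measured as metabolically active cells via CellTiter-Glo luminescence following 48 hours of compound exposure, 11-point dilutions in confirmatory testing. 500-1,000 cells/well plated 5 hours before dosing; controls were DMSO and 2.3 µM bortezomib.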

[10] = qHTS of pediatric cancer cell lines to identify multiple opportunities for drug repurposing: Confirmatory screen for NB-EBc1 cells (AID 1347115); also: nearly all actives have a fitted effect of over 45% in size; also: potency is read from the fitted curve at half-maximal effect; as to activity change, negative = cytotoxic: % is scaled to controls: 0 for no effect and ±100 for the full control effect
In short: as §2

[11] = qHTS of pediatric cancer cell lines to identify multiple opportunities for drug repurposing: Confirmatory screen for SJ-GBM2 cells (AID 1347116); also: nearly all actives have a fitted effect of over 60% in size; also: potency is read from the fitted curve at half-maximal effect;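 as to activity change, negative = cytotoxic: plate controls were DMSO for no effect and bortezomib for full effect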
In short: as §3

[12] = qHTS of pediatric cancer cell lines to identify multiple opportunities for drug repurposing: Confirmatory screen for BT-37 cells (AID 1347117); conditions: BT-37 pediatric cancer cells, viability; activity change, negative = cytotoxic: at 45.9 µM (top of the series); also: nearly all actives have a fitted effect of over 55% in size; also: potency is read from the fitted curve at half-maximal effect;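 as to activity change, negative = cytotoxic: plate controls were DMSO for no effect and bortezomib for full effect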
In short: as §2

[13] = qHTS of pediatric cancer cell lines to identify multiple opportunities for drug repurposing: Confirmatory screen for MG 63 (6-TG R) cells (AID 1347119); also: nearly all actives have a fitted effect of over 55% in size; also: potency is read from the fitted curve at half-maximal effect
In short: as §2

[14] = qHTS of pediatric cancer cell lines to identify multiple opportunities for drug repurposing: Confirmatory screen for control Hh wild type fibroblast cells (AID 1347121);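 also: plate controls were DMSO for no effect and bortezomib for full effect; nearly all actives have a fitted effect of over 70% in size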
In short: as §2

[15] = qHTS of pediatric cancer cell lines to identify multiple opportunities for drug repurposing: Confirmatory screen for U-2 OS cells (AID 1347122); also: nearly all actives have a fitted effect of over 65% in size; also: potency is read from the fitted curve at half-maximal effect
In short: as §2

[16] = qHTS of pediatric cancer cell lines to identify multiple opportunities for drug repurposing: Confirmatory screen for SK-N-MC cells (AID 1347111);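 also: cells exposed to compound for 48 h before the readout; nearly all actives have a fitted effect of over 70% in size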; also: potency is read from the fitted curve at half-maximal effect;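 as to activity change, negative = cytotoxic: plate controls were DMSO for no effect and bortezomib for full effect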
In short: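 SK-N-MC cells at 500-1,000 cells/well in growth media were pre-incubated 5 h, then exposed to compounds at 11-point dilutions for 48 h at 37 degrees C, 5% CO2. Viability was read as CellTiter-Glo luminescence.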

[17] = qHTS of pediatric cancer cell lines to identify multiple opportunities for drug repurposing: Confirmatory screen for TC32 cells (AID 1347118); also: nearly all actives have a fitted effect of over 65% in size; also: potency is read from the fitted curve at half-maximal effect
In short: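 Measured quantity: luminescence from CellTiter-Glo, reflecting metabolically active TC32 cells following 48 h of compound. Curves came straight from multi-point titrations, with 8 or 11 points in primary and 11 in confirmatory screening.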

[18] = qHTS of pediatric cancer cell lines to identify multiple opportunities for drug repurposing: Confirmatory screen for NB1643 cells (AID 1347109);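 also: plate controls were DMSO for no effect and bortezomib for full effect; nearly all actives have a fitted effect of over 45% in size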
In short: as §2

[19] = qHTS of pediatric cancer cell lines to identify multiple opportunities for drug repurposing: Primary screen for MG 63 (6-TG R) cells (AID 1347105); also: nearly all actives have a fitted effect of over 50% in size; also: potency is read from the fitted curve at half-maximal effect
In short: as §1

Oc1ccc([C@@H]2Oc3ccc(O)cc3[C@@H]3CCC[C@@H]32)cc1
active: Potency [1] 24.3 µM | Potency [2] 16.6 µM | Potency [3] 18.7 µM

c1ccc(CNc2nc(NCc3ccccc3)c3ccccc3n2)cc1
active: Potency [1] 30.6 µM | Potency [2] 16.6 µM | Potency [4] 23.5 µM | Potency [3] 18.7 µM

FC(F)(F)c1ccc(Nc2nc3ccc(Oc4ccnc(-c5ncc(C(F)(F)F)[nH]5)c4)cc3[nH]2)cc1
inactive: Potency [5]
active: Potency [1] 24.3 µM | Potency [2] 18.7 µM

CC(=O)SCC(Cc1ccccc1)C(=O)NCC(=O)OCc1ccccc1 (stereo not drawn)
inactive: Potency [6] | Potency [7] | Potency [8] | Potency [9] | Potency [10] | Potency [11] | Potency [12] | Potency [13] | Potency [14] | Potency [15]
active: Potency [1] 19.3 µM | Potency [2] 2.09 µM | Potency [3] 5.9 µM

CCC(C=C[C@@H]1OC(=O)C=C[C@H]1C)=C[C@H](C)CC=CC(C)=C[C@@H](C)C(=O)[C@@H](C)[C@H](O)[C@@H](C)CC(C)=CC(=O)O
active: Potency [1] 0.128 µM | Potency [2] 0.0782 µM | Potency [3] 0.0247 µM | Potency [6] 0.0322 µM | Potency [16] 0.0064 µM | Potency [7] 0.0161 µM | Potency [8] 0.0051 µM | Potency [9] 0.0128 µM | Potency [10] 0.0361 µM | Potency [12] 0.0057 µM | Potency [17] 0.0144 µM
inactive: activity change, negative = cytotoxic [4] -1.27% [at 1.86 µM]

NS(=O)(=O)OC[C@@H]1C[C@@H](n2ccc3c(N[C@H]4CCc5ccccc54)ncnc32)C[C@H]1O
inactive: Potency [1] | Potency [18] | Potency [16] | Potency [7] | Potency [10] | Potency [11] | Potency [12] | Potency [17] | Potency [13] | Potency [14] | Potency [15]
active: Potency [2] 0.833 µM | Potency [5] 6.62 µM | Potency [3] 1.87 µM | Potency [6] 14.7 µM

CC(=O)NCC(=O)N1[C@H]2CC[C@H]1c1cc(Nc3ncc(C(F)(F)F)c(NC4CCC4)n3)ccc12
active: Potency [1] 0.344 µM | Potency [2] 2.35 µM | Potency [19] 2.35 µM | Potency [3] 1.48 µM | Potency [6] 4.14 µM | Potency [16] 0.0827 µM | Potency [7] 16.5 µM | Potency [8] 1.47 µM | Potency [10] 9.27 µM | Potency [11] 5.85 µM | Potency [12] 11.7 µM | Potency [13] 0.233 µM | Potency [15] 1.85 µM

CN(C)CCN1C(=O)c2cccc3cc(N)cc(c23)C1=O
active: Potency [1] 24.3 µM | Potency [2] 18.7 µM | Potency [3] 23.5 µM

Cn1cc(C2=C(c3c4n(c5ccccc35)CCC(CN)C4)C(=O)NC2=O)c2ccccc21 (stereo not drawn)
inactive: Potency [5]
active: Potency [1] 24.3 µM | Potency [2] 29.6 µM | Potency [3] 23.5 µM

COc1ccc(CCC(=O)c2c(O)cc(O[C@@H]3O[C@H](CO)[C@@H](O)[C@H](O)[C@@H]3O[C@@H]3O[C@@H](C)[C@H](O)[C@@H](O)[C@@H]3O)cc2O)cc1O
active: Potency [5] 3.72 µM
inactive: Potency [1] | Potency [19]
